{"source": "PubChem BioAssay (EPA / NIEHS)", "note": "Results filed as inconclusive are left out. The source made the active and inactive calls. Rule for the calls: active = hit-call score of the fitted dose curve at least 0.9, where 1 is the maximum; inconclusive = response in the unintended direction; inactive = score below 0.9.", "data": [{"molecular_target": "rat Gamma-Aminobutyric Acid Type A Receptor BDZ, alpha 6 site (GABARa6), Gabra6 (gene 29708) (UniProt P30191)", "sequence (P30191 whole entry, looked up)": "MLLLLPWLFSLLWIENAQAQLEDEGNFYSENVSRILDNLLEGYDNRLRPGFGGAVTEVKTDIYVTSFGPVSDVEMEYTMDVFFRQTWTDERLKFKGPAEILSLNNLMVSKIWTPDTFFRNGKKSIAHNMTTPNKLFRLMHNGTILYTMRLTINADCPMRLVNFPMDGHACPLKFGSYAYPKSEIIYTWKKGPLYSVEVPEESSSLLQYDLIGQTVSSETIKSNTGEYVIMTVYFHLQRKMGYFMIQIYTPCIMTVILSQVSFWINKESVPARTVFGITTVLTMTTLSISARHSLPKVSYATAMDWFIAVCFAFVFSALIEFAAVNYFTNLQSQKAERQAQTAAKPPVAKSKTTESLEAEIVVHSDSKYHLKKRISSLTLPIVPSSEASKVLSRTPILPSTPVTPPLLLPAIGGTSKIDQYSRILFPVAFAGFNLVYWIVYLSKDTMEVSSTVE", "assay": "NVS_LGIC_rGABARa6: NovaScreen (NVS) Ligand-Gated Ion Channel Assay for rat Gamma-Aminobutyric Acid Type A Receptor BDZ, alpha 6 site (GABARa6) (AID 2283339)", "description": "NVS_LGIC_rGABARa6 is a biochemical, single-readout assay that uses extracted gene-proteins from Rat cerebellar membranes in a tissue-based cell-free assay. Measurements were taken 1 hour after chemical dosing in a 48-well plate.NVS_LGIC_rGABARa6 is one of one assay component(s) measured or calculated from the NVS_LGIC_rGABARa6 assay. It is designed to make measurements of radioligand binding, a form of binding reporter, as detected with scintillation counting signals by Filter-based radiodetection technology.Data from the assay component NVS_LGIC_rGABARa6 was analyzed into 1 assay endpoint. This assay endpoint, NVS_LGIC_rGABARa6, was analyzed in the positive analysis fitting direction relative to DMSO as the negative control and baseline of activity. Using a type of binding reporter, loss-of-signal activity can be used to understand changes in the binding as they relate to the gene Gabra6. Furthermore, this assay endpoint can be referred to as a primary readout, because the performed assay has only produced 1 assay endpoint. To generalize the intended target to other relatable targets, this assay endpoint is annotated to the ion channel intended target family, where the subfamily is ligand-gated ion channel.\nBinding assays used specific radioligands (tritiated, iodinated) with non-radioactive competitive displacement ligands in agonist or antagonist protocols (as indicated) and various reference compounds and inhibitors to titrate specific binding to receptors and transporters. Most enzyme assays (CYPs, kinases, phosphatases, proteases, HDACs) used recombinant protein and specific substrates (fluorescence mostly, some colorimetric and radioactive) and inhibitors, followed by a biochemical separation of substrate and product. All assays for the biochemical HTS were initially run in duplicate at a single concentration (10 uM for CYP450 assays and 25 uM for all others). Assay-chemical combinations meeting a pre-defined threshold (e.g., 30% inhibition and other criteria defined below) were then run in singleton concentration-response format with maximum concentration of 20 uM for CYPs and 50 uM for all others. Each assay was run with positive and negative controls, and concurrent controls on every plate. The follow-up (secondary) screen tested active chemical-pairs in concentration series, as well as a few additional assays not tested in the primary screen, some selected negative inactives, and several cases re-run in the concentration series for confirmatory purposes.", "values": [{"smiles": "CCCCCCCCCC(=O)O", "outcome": "inactive"}, {"smiles": "CCC(C)N(C)C(=O)c1cc2ccccc2c(-c2ccccc2Cl)n1", "note": "(stereo not given)", "outcome": "inactive"}, {"smiles": "Cc1c(-c2cccnc2)c2ccccc2n1CCCCC(=O)O", "outcome": "inactive"}, {"smiles": "O=c1n(CC2CO2)c(=O)n(CC2CO2)c(=O)n1CC1CO1", "note": "(stereo not given)", "outcome": "inactive"}, {"smiles": "CC(C)(C)CC(C)(C)c1ccc(O)c(-n2nc3ccccc3n2)c1", "outcome": "inactive"}, {"smiles": "C[C@]12CC[C@H](O)C[C@H]1CC[C@@H]1[C@@H]2C[C@@H](O)[C@]2(C)[C@@H](C3=CC(=O)OC3)CC[C@]12O", "outcome": "inactive"}, {"smiles": "CCOc1ccc2[nH]cc(C(=O)NCc3ccccc3)c(=O)c2n1", "AC50": "215 nM (active)"}, {"smiles": "Cc1cccc(C)c1[N+](=O)[O-]", "outcome": "inactive"}, {"smiles": "C=COCCCl", "outcome": "inactive"}, {"smiles": "CCCC(CCC)C(=O)O", "outcome": "inactive"}, {"smiles": "CS(=O)(=O)c1ccc(C2=C(c3ccccc3)C(=O)OC2)cc1", "outcome": "inactive"}, {"smiles": "COc1ccc(OC)c(N=Nc2c(O)ccc3ccccc23)c1", "outcome": "inactive"}, {"smiles": "C[Si]1(C)O[Si](C)(C)O[Si](C)(C)O[Si](C)(C)O1", "outcome": "inactive"}, {"smiles": "CC=Cc1ccc(OCC)c(O)c1", "outcome": "inactive"}, {"smiles": "CCn1nc(C)c2c1C(=O)NCC(c1ccc(O)cc1)=N2", "outcome": "inactive"}, {"smiles": "O=C(OCCOCCOC(=O)c1ccccc1)c1ccccc1", "outcome": "inactive"}, {"smiles": "NC(=O)N1c2ccccc2C=Cc2ccccc21", "outcome": "inactive"}, {"smiles": "CC[C@H](C)[C@@H](C(=O)O)n1sc2ccccc2c1=O", "outcome": "inactive"}, {"smiles": "Cc1ccc(C(C)C)c(O)c1", "outcome": "inactive"}, {"smiles": "COC(=O)c1ccccc1S(=O)(=O)NC(=O)Nc1nc(OC(F)F)cc(OC(F)F)n1", "outcome": "inactive"}]}]}
